Screening data: PubChem, University of Kansas High Throughput Screening Laboratory
In the library only some 3.6% were active in any assay of this set; here they are far more common.
mHTT CaM bind: mutant huntingtin-calmodulin interaction inhibitors – biochemical, AlphaScreen, primary screen. P42858. AlphaScreen His-mHTT/GST-CaM binding, luminescence. inhibition, % at 15 µM. actives 3.6% (n = 190,000)
Pf apPOL inh: Pf-apPOL inhibitors, biochemical, fluorescence; actives 0.25% (n = 210,000); inhibition, % at 10 µM; Recombinant Pf-apPOL, molecular beacon fluorescence, 1.5 h; Plasmodium falciparum apicoplast DNA polymerase (apPOL)
Hits are given with their value; - = inactive; . = no result given; + = active, no number. Rule as the data show it: active = inhibition above about 50%; inactive = the rest.

SMILES	mHTT CaM bind	Pf apPOL inh
CCCCCCN1C[C@@H](n2cc(C3CC3)nn2)[C@H](O)C[C@@H]1c1ccc(OC)cc1	-	-
CC(C)(C)c1ccc(Cn2c(N)nc3ccccc32)cc1	88.7	-
O=C(CN1CCOCC1)Nc1sc2c(c1C(=O)Nc1ccc(Cl)cc1)CCC2	-	-
COc1ccc(-c2ccc(=O)n(CCNC(=O)c3c[nH]c(=O)n(C)c3=O)n2)cc1	-	-
CCN1CCN(c2ncc(C(=O)NC(C)C)c3ccccc23)CC1	-	-
O=C(COc1ccc(F)cc1F)Nc1cccc(-c2ccc(N3CCOCC3)nn2)c1	-	-
O=C(Cc1csc2nc(-c3ccc(Cl)cc3)cn12)NCc1ccco1	-	-
COc1cccc2sc(N3CCN(c4ccccc4)CC3)nc12	-	-
COCCC1CCN(C(=O)C2CCCCC2)CC1	-	-
CCCC1(C)N=C(c2ccc(Cl)cc2)CC(c2cccc(OC)c2O)N1 (configuration not stated)	88.0	-
Clc1cc2c(cc1/C=N/Nc1nc3ccccc3[nH]1)OCO2	+	.
COc1cc(C2=NC(=CC=Cc3ccccc3)C(=O)O2)cc(OC)c1OC	.	-
COc1ccc(C(=O)N2CCC(Oc3ccccc3)CC2)cc1	-	-
NNc1ncnc2ccccc12	100	.
Cc1cccnc1NC(=O)Cc1ccc([N+](=O)[O-])cc1	-	-
CCN1C(=O)Cc2cc(C(=O)N3CCN(c4ccccc4C)CC3)ccc21	68.0	-
O=C(O)CCCC(=O)NCc1ccc2c(c1)OCO2	-	-
COc1ccc(CCN2CC(C(=O)NCc3ccccc3Cl)CC2=O)cc1OC (configuration not stated)	-	-
O=C(O)c1ccc(Nc2cc(N3CCOCC3)c3noc4c3c2C(=O)c2ccccc2-4)cc1	55	-
COc1ccc(OC)c(C=C2Oc3c(ccc(O)c3CN3CCCCC3)C2=O)c1	-	-
O=C1NN(c2ccc(Cl)c(Cl)c2)C(=O)/C1=C/c1ccc(O)c(O)c1	73	-
CCOC1(O)CC(n2cc([N+](=O)[O-])nc2C)C2COC1O2 (configuration not stated)	-	-
Cc1cc(C)cc(NC(=O)N2CCC3(CC2)Nc2cc(F)ccc2-n2cccc23)c1	70.6	-
O=C(c1cc(-c2ccco2)[nH]n1)N1CCC(COCc2ccccc2)CC1	59	-
O=C(c1cnccn1)N1CCCCC1CCN1CCCC1 (configuration not stated)	-	-
SMILES	mHTT CaM bind	Pf apPOL inh
O=C(O)CC(C(=O)O)c1c[nH]c2ccccc12 (configuration not stated)	-	-
Cc1ccccc1CNC(=O)c1cc2n(n1)CCCN(Cc1ccc(Cl)cc1)C2=O	52	-
CC(C)(C)c1ccc(OCC(O)CN2CCCC2)c(C(C)(C)C)c1 (configuration not stated)	-	-
CCn1cc(CNC(=O)c2cc(-c3ccccc3)nc3ccc(Br)cc23)cn1	-	-
COc1cc(Cl)c(/C=C2\C(=O)Nc3ccc(Br)cc32)cc1OC	-	-
CCOc1ccccc1NC(=O)N1CC(C(=O)NC)C2(CCCC2)C1 (configuration not stated)	-	-
O=C(O)c1ccc(NC2=CC(=NS(=O)(=O)c3ccccc3)c3ccccc3C2=O)cc1	62	-
COCCCN1COc2ccc3c(=O)c(-c4ccccc4OC)coc3c2C1	-	-
Cc1ccc(C(c2ccc(C)o2)c2cc3c(cc2[N+](=O)[O-])OCO3)o1	72	-
O=C1OCCN1C(=O)[C@H]1[C@H](c2ccc(Cl)cc2)C(c2ccccc2)=NN1c1ccc(Br)cc1	65	-
O=C(NCc1ccccc1)Nc1cccc(-c2ccc(N3CCCC3)nn2)c1	85	-
O=c1cc(-c2ccccc2)nc(NO)[nH]1	-	-
N#CC1=C(N)N(c2ccccc2)C2=C(C(=O)CCC2)C1c1cccs1 (configuration not stated)	-	-
CN(C)c1ccc(C=C2c3cc([N+](=O)[O-])cc([N+](=O)[O-])c3-c3c2cc([N+](=O)[O-])cc3[N+](=O)[O-])cc1	-	-
CC1(C)Cc2cccc(OCC(=O)NCC3CCN(C(=O)Oc4ccccc4)CC3)c2O1	-	-
Cc1ccc(Cn2cnc3c2c(=O)n(C(C)C)c(=O)n3-c2ccc(F)cc2)cc1	-	-
C=CCc1ccccc1OCC(O)CN1CCN(c2cccc(Cl)c2)CC1 (configuration not stated)	99	-
CC(=O)Nc1cc(C(=O)N2CCN(C3CCCCC3)CC2)c2ccc(C)nc2c1	-	-
Cc1ccc(C)c(Oc2cc(NC(=O)CCCn3nc(C)c([N+](=O)[O-])c3C)cc([N+](=O)[O-])c2)c1	-	-
Cc1ccccc1NC1=C(N2CCOCC2)C(=O)c2ccccc2C1=O	-	-
Clc1cc2cccnc2c2ncccc12	100	.
O=C(Nc1ccccc1[N+](=O)[O-])c1cccc(S(=O)(=O)Nc2ccc(Cl)cn2)c1	-	-
Cc1nn2c3ccccc3nc2n1C	-	.
COc1cc(C2C(C#N)=C(N)N(c3cccc([N+](=O)[O-])c3)C3=C2C(=O)CCC3)cc(OC)c1OC (configuration not stated)	-	85
Clc1ccc(-c2csc(Nc3ccc4c(c3)OCO4)n2)cc1	-	-
SMILES	mHTT CaM bind	Pf apPOL inh
COc1ccc(-c2csc(Nc3cccnc3)n2)cc1	.	-
Cc1cc(C)cc(NC(=O)Cc2nc(-c3ccccc3)n[nH]2)c1	-	-
Cc1cccc(C(=O)Nc2ccc(Cn3cncn3)cc2)c1	-	-
CC(C)(C)CC(C)(C)N=C1Nc2ccc(Cl)cc2N[C@]12C[C@H]1CCCC(=O)N3CC[C@@H](C2)[C@@H]13	72.6	-
c1ccc(-c2nc(-c3ccco3)[nH]c2-c2ccccc2)cc1	.	-
Cc1ccc(C(=O)N2CCN(c3ccc(-c4nc(C)c(C)s4)cn3)CC2)cc1	-	-
CCOc1ccccc1C1N(c2ccc(Cl)cc2)C(=O)C2CCCN21 (configuration not stated)	51	-
Cc1cccc(CN2CCCN(c3ncccc3-c3nc(C4CC4)no3)CC2)c1	-	-
CCc1ccc(NC(=O)N2CCc3nc[nH]c3C2)cc1	-	-
Cc1ccccc1Oc1ccc(NC(=O)CC(C)(C)C)cn1	-	-
O=C(O)c1ccc(NCc2ccccc2)cc1	-	-
CN(C)c1ccc(C2CC(c3ccccc3)=NN2C(=O)c2ccc(F)cc2)cc1[N+](=O)[O-] (configuration not stated)	55.0	-
CCn1cc(/C=C2\C(=O)NC(=O)N(c3ccc(F)cc3)C2=O)c2ccccc21	-	-
COc1ccc(N2CCN(C(=O)CSc3cc(C)nc(-c4cccnc4)n3)CC2)cc1	-	-
O=C(Nc1ccc(F)cc1)C1CCC(CNS(=O)(=O)c2ccc(Br)s2)CC1 (configuration not stated)	-	-
COc1cccc(C(=O)Nc2cccc3cccnc23)c1	-	-
C=CCNC(=O)c1cnn2c(C(F)(F)F)cc(-c3ccccc3)nc12	51	-
O=C(Nc1cccc(N=Cc2cc(Br)ccc2O)c1)c1ccco1	-	-
O=C1NC(=Nc2ccccc2Cl)S/C1=C\c1cccc([N+](=O)[O-])c1O	-	-
CCC(C)Nc1nc(-c2cc(OC)c(OC)c(OC)c2)nc2ccccc12 (configuration not stated)	-	51
COc1ccc(-c2ncc3c(n2)CCN(C(=O)COc2ccccc2)C3)cc1	-	-
CCCC1N=C(c2ccc(Cl)cc2)CC(c2cccc(OC)c2O)N1 (configuration not stated)	52	-
Cc1cc(NC(=O)Cc2csc(NC(=O)c3ncccn3)n2)no1	100	-
COc1cccc(NC(=O)CN2CCN(C3c4ccccc4-c4ccccc43)CC2)c1	-	-
